About 7,900 targets were measured; listed, in parts, are those with a hit and a random draw of the rest. About 0.6% of all pairs of compound and target were hits.
compound: CN1CCN(CCOc2cc(OC3CCOCC3)c3c(Nc4c(Cl)ccc5c4OCO5)ncnc3c2)CC1 [saracatinib]; test: log2 fold change, soluble protein after heating vs DMSO (PISA); higher = thermal stabilisation; K562 cells, 10 uM, 30 min; active = over 0.2 and 3.5 SD of the protein, either way, in both replicates (recomputed)
In short: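 Soluble protein was defined as the supernatant after 21,000xg for 90 min. It came from K562 cells at 2×10^6 cells/mL given 10 μM compound for 30 min, heated in aliquots for 3 min across 48°C-58°C, pooled, and extracted in PBS with 0.5% NP-40 at 4°C, and was quantified by TMTpro 16plex LC-MS/MS with equalised channel sums. Thermal stability against control samples, from duplicates, is reported as log2 fold change.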

Sequence of UniProt Q13547 (Q13547 whole entry, looked up): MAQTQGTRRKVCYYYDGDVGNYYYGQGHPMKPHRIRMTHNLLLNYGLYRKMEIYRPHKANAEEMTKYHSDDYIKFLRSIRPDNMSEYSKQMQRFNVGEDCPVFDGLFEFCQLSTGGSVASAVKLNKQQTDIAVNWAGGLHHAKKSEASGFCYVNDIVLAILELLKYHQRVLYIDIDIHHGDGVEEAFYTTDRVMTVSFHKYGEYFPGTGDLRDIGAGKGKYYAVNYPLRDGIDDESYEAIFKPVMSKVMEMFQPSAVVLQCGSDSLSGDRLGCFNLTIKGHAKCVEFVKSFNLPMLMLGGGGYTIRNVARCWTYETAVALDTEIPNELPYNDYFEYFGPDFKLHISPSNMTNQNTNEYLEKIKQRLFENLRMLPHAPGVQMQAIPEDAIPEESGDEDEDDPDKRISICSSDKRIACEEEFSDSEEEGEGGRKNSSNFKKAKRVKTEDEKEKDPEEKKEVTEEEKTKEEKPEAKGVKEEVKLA
Sequence of UniProt Q9Y3D6 (Q9Y3D6 whole entry, looked up): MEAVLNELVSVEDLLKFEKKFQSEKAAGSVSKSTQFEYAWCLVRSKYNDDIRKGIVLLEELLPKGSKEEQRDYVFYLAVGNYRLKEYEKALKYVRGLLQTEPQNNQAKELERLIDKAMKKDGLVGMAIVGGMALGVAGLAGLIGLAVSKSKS
Sequence of UniProt Q13907 (Q13907 whole entry, looked up): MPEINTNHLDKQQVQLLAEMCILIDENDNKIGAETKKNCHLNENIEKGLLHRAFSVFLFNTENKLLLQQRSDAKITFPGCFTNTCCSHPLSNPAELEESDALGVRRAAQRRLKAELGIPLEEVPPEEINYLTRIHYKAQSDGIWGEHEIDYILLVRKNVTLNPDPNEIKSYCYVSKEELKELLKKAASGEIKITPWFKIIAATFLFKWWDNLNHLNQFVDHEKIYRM
Sequence of UniProt Q13889 (Q13889 whole entry, looked up): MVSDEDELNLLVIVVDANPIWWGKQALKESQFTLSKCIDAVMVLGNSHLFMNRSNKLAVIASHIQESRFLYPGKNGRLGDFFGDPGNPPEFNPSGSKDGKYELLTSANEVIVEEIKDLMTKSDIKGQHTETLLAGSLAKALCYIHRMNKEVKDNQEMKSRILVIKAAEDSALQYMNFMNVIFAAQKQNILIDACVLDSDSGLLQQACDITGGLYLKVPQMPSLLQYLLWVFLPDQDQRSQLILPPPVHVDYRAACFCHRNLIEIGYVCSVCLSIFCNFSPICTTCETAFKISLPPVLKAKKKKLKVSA
Sequence of UniProt Q10472 (Q10472 whole entry, looked up): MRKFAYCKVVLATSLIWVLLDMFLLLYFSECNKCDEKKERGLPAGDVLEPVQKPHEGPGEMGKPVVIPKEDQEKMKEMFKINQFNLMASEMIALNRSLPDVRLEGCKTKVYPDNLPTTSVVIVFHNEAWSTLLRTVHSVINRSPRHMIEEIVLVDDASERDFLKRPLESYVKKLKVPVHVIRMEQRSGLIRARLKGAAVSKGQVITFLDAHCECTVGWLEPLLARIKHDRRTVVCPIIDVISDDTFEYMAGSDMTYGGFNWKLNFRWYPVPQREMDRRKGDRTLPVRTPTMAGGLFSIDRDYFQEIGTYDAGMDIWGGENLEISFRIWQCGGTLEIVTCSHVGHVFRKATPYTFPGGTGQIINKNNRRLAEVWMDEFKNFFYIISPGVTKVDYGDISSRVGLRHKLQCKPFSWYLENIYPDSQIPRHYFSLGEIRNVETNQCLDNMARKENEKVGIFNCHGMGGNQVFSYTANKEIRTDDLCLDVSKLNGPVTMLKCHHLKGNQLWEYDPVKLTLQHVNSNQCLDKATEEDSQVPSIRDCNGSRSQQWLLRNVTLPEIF
Sequence of UniProt Q9BUP3 (Q9BUP3 whole entry, looked up): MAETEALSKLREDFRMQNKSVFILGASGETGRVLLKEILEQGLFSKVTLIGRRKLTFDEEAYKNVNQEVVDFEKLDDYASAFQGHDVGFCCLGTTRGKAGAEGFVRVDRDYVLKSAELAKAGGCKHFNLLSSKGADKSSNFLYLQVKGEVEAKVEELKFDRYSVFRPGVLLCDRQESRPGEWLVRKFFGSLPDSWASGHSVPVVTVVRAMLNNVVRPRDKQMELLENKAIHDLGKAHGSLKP
Sequence of UniProt P55084 (P55084 whole entry, looked up): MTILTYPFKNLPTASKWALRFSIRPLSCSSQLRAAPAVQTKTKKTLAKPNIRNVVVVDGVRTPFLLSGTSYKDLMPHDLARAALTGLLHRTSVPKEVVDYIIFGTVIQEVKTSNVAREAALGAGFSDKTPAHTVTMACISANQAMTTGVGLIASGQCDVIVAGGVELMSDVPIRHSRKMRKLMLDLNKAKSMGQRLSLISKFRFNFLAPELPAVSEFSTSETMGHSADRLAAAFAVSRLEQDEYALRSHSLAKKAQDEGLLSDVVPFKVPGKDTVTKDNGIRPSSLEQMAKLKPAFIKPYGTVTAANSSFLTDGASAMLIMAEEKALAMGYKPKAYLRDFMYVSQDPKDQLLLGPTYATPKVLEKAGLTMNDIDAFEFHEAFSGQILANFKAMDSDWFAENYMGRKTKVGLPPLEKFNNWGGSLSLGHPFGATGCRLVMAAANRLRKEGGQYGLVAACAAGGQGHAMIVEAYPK
Sequence of UniProt P29083 (P29083 whole entry, looked up): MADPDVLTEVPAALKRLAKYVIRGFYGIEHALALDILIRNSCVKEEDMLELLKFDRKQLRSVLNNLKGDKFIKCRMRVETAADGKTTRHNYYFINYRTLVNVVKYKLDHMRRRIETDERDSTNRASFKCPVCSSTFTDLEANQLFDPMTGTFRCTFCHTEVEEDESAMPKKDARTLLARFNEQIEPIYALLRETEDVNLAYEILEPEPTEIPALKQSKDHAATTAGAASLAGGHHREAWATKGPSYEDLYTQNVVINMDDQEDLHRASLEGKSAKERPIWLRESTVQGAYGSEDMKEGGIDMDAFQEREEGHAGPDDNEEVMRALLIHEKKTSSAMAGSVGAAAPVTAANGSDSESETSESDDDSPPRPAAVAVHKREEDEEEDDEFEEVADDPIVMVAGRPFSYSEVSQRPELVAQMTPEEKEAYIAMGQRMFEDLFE
Sequence of UniProt Q96HJ9 (Q96HJ9 whole entry, looked up): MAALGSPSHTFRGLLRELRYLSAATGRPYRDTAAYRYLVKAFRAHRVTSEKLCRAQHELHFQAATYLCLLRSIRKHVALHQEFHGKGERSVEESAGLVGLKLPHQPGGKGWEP
Sequence of UniProt Q9H6D7 (Q9H6D7 whole entry, looked up): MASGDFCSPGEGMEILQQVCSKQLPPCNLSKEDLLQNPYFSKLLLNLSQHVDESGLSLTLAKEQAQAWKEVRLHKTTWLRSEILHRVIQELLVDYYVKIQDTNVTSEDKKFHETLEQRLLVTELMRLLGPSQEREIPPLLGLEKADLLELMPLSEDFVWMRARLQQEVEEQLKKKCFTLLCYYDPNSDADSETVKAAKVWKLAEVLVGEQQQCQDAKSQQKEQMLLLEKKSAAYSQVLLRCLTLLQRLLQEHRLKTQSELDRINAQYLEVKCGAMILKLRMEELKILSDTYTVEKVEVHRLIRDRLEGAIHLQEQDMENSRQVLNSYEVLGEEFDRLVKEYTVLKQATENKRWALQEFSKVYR
Sequence of UniProt Q7Z4V5 (Q7Z4V5 whole entry, looked up): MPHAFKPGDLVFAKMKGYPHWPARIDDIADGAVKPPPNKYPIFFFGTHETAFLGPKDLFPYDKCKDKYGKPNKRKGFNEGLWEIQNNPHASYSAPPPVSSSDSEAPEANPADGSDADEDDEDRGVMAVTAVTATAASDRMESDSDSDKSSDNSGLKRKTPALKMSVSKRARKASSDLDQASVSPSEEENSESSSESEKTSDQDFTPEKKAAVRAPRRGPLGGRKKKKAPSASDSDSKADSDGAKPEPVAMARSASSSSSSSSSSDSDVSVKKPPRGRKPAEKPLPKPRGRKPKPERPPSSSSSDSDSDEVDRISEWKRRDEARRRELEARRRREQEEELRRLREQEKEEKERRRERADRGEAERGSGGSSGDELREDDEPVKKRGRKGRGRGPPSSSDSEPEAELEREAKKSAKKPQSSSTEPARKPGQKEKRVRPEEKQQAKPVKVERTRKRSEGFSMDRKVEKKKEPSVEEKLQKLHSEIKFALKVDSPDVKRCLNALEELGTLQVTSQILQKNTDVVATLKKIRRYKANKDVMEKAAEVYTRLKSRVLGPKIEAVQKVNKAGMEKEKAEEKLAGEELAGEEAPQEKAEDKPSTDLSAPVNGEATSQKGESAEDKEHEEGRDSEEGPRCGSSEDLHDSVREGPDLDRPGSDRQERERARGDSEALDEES
Sequence of UniProt Q8N9F7 (Q8N9F7 whole entry, looked up): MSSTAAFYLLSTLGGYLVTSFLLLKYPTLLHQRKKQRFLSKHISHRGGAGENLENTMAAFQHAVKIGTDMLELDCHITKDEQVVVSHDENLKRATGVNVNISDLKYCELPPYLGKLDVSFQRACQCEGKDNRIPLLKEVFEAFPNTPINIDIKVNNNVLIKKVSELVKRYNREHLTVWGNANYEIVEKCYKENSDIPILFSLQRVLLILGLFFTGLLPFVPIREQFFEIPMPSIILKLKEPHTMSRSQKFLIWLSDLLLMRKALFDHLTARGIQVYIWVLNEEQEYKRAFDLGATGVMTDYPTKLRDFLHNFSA
Sequence of UniProt Q9UKD1 (Q9UKD1 whole entry, looked up): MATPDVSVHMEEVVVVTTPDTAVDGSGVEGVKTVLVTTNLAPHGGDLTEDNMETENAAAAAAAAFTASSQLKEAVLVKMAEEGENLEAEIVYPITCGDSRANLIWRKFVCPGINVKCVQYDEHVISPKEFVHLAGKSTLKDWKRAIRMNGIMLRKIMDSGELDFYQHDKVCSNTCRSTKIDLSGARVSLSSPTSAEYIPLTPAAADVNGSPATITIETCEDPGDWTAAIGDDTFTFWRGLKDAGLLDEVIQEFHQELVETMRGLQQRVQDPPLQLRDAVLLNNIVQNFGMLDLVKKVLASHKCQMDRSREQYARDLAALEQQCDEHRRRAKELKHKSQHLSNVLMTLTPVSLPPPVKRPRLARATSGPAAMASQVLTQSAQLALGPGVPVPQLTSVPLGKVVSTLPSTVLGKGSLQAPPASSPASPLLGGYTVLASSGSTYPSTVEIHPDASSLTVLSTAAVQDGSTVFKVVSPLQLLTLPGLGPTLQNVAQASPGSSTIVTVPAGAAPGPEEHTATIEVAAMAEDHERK

Row | Target | log2 fold change
1 | FAM91A1 (UniProt Q658Y4) | 0.055 (inactive)
2 | GSK3B isoform 2 (UniProt P49841) | 0.012 (inactive)
3 | GDPD1 (UniProt Q8N9F7) | 0.505 (active)
4 | FIS1 (UniProt Q9Y3D6) | 0.333 (active)
5 | GTF2H3 (UniProt Q13889) | -0.099 (inactive)
6 | HSPA8 (UniProt E9PK54) | -0.058 (inactive)
7 | FMC1 (UniProt Q96HJ9) | 0.139 (inactive)
8 | HEXA (UniProt P06865) | 0.031 (inactive)
9 | HTATIP2 isoform 3 (UniProt Q9BUP3) | -0.016 (inactive)
10 | GTF2E1 (UniProt P29083) | -0.026 (inactive)
11 | IDI1 isoform 2 (UniProt Q13907) | 0.01 (inactive)
12 | GAPVD1 isoform 6 (UniProt Q14C86) | -0.04 (inactive)
13 | HSPA8 (UniProt P11142) | 0.067 (inactive)
14 | HADHB (UniProt P55084) | -0.111 (inactive)
15 | HDAC1 (UniProt Q13547) | -0.004 (inactive)
16 | GMEB2 (UniProt Q9UKD1) | 0.018 (inactive)
17 | HEATR5B (UniProt Q9P2D3) | 0.043 (inactive)
18 | GBA2 (UniProt Q9HCG7) | -0.046 (inactive)
19 | HIST2H3A (UniProt Q71DI3) | -0.196 (inactive)
20 | GALNT1 (UniProt Q10472) | -0.026 (inactive)
21 | HDGFL2 (UniProt Q7Z4V5) | 0.01 (inactive)
22 | HAUS4 (UniProt Q9H6D7) | 0.466 (inactive)
23 | GLIPR2 (UniProt Q9H4G4) | 0.002 (inactive)
